The record followed here is PubChem BioAssay.

The source made the active and inactive calls.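 Rule for the calls: active = compounds killing one labelled cell type while sparing the other, by normalised counts and ratio limits, not self-fluorescent; inactive = the rest.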

This experiment can be described thus: EMT-state selective cytotoxicity in co-culture – imaging, PC-3E GFP, TEM4-18 mCherry, primary screen (AID 1345086).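 For all read-outs here: cells exposed to compound for 72 h before imaging.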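 For red/green cell ratio (normalised): normalised mesenchymal count divided by normalised epithelial count so high means epithelial killing.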 The note with it: PC-3E GFP / TEM4-18 mCherry co-culture, imaging cell counts, at 1 µM; for red/green cell ratio (normalised): actives lie on both sides, counts scaled to control wells, 1 = unselective.
[1] abbreviates: measured here: epithelial PC-3E GFP cell survival.
The mark [2] stands for this setting: measured here: mesenchymal TEM4-18 mCherry cell survival.

`COc1c(F)c(F)cc2c(=S)c(C(=O)O)cn(C3CC3)c12`: the red/green cell ratio (normalised) was 0.91 (inactive). The normalised cell number under setting [1] was 1.14. This compound yielded a normalised cell number under setting [2] of 1.04.

As for `CO[C@H]1/C=C/O[C@@]2(C)Oc3c(C)c(O)c4c(O)c(c(/C=N/N5CCN(C)CC5)c(O)c4c3C2=O)NC(=O)/C(C)=C\C=C\[C@H](C)[C@H](O)[C@@H](C)[C@@H](O)[C@@H](C)[C@H](CC(C)=O)[C@@H]1C`, the red/green cell ratio (normalised) was 0.98 (inactive). The compound further gave a normalised cell number under setting [1] of 1.05. Besides, the normalised cell number under setting [2] is 1.03.

Regarding `CCC(C)[C@H]1O[C@]2(C=C[C@@H]1C)C[C@@H]1C[C@@H](C/C=C(\C)[C@@H](OC3C[C@H](OC)C(O[C@H]4C[C@H](OC)[C@@H](O)[C@H](C)O4)[C@H](C)O3)[C@@H](C)/C=C/C=C3\COC4[C@H](OC)C(C)=C[C@@H](C(=O)O1)[C@]34O)O2` (stereo partly specified), the red/green cell ratio (normalised) is 0.83 (inactive). The compound further came in with a normalised cell number under setting [1] of 1.13. Under setting [2], this compound registered a normalised cell number of 0.93.

As for `O=C(O)CCC(=O)OC1C(CO)O[C@H](Sc2ccccc2)[C@H]2NC(=O)O[C@@H]12` (stereo partly specified), the red/green cell ratio (normalised) was 1.26 (inactive). Under setting [1], this compound registered a normalised cell number of 0.84. Besides, under setting [2], the normalised cell number was 1.06.

With `COC(=O)C[C@H]1C(C)(C)C(=O)[C@@H]2CC3=C(CC[C@]4(C)C3=CC(=O)O[C@H]4c3ccoc3)C1(C)C2=O`, the red/green cell ratio (normalised) is 1.11 (inactive). Moreover, the normalised cell number under setting [1] worked out at 0.96. In addition, the normalised cell number under setting [2] amounted to 1.06.

As to `CC1OC(O[C@H]2/C=C/C=C/C=C/C=C/C=C/C=C/C=C/[C@H](C)[C@@H](O)[C@@H](C)[C@H](C)OC(=O)CC(O)CC(O)CCC(O)C(O)CC(O)C[C@]3(O)C[C@H](O)C(C(=O)O)C(C2)O3)C(O)[C@@H](N)C1O` (stereo partly specified), the red/green cell ratio (normalised) was 1 (inactive). Further, the normalised cell number under setting [1] came out at 1.18. The compound also gave a normalised cell number under setting [2] of 1.18.

Consider `Cc1nc(COP(=O)(O)O)cc(CN(CCN(CC(=O)O)Cc2cc(COP(=O)(O)O)nc(C)c2[O-])CC(=O)O)c1[O-].[Mn+2]`, for which the red/green cell ratio (normalised) is 0.88 (inactive). This compound came in with a normalised cell number under setting [1] of 1.27. Besides, the normalised cell number under setting [2] came to 1.12.

Consider `CCCCCCCCCCCCCc1ccco1`, for which the red/green cell ratio (normalised) was 1.13 (inactive). Besides, the normalised cell number under setting [1] was 0.74. The same compound gave a normalised cell number under setting [2] of 0.83.

On to `COC(=O)c1c[nH]c2c(OC)c(F)c(F)cc2c1=O`, for which the red/green cell ratio (normalised) is 1.14 (inactive). For the same compound, under setting [1], the normalised cell number was 1.06. The compound also had a normalised cell number under setting [2] of 1.21.

As for `C=C1C(=O)OC(C(=O)OC)C1(O)CCCCCCCCC` (stereo unspecified), the red/green cell ratio (normalised) was 1.05 (inactive). For the same compound, the normalised cell number under setting [1] came to 0.99. Under setting [2], this compound yielded a normalised cell number of 1.04.

`COc1ccc(-c2cc(=O)c3c(O)c(OC)c(O[C@H]4O[C@H](CO[C@@H]5O[C@@H](C)[C@H](O)[C@@H](O)[C@H]5O)[C@@H](O)[C@H](O)[C@H]4O)cc3o2)cc1`: the red/green cell ratio (normalised) was 0.98 (inactive). The compound further came in with a normalised cell number under setting [1] of 1.05. Under setting [2], the normalised cell number came out at 1.03.

For `O=C(O)CCCCCCCC(O)C(O)CCCCCCO` (stereo unspecified), the red/green cell ratio (normalised) is 1.02 (inactive). The same compound registered a normalised cell number under setting [1] of 1.11. Under setting [2], this compound displayed a normalised cell number of 1.13.

For `CC(C)=CCC[C@H](C)[C@H]1CC[C@]2(C)C[C@@H]3C(C)=CC(=O)[C@@H]3/C(C=O)=C\C[C@@H]12`, the red/green cell ratio (normalised) is 0.9 (inactive). For the same compound, the normalised cell number under setting [1] stood at 1.16. The normalised cell number under setting [2] was 1.04.

`COc1c(N2CC[C@@H](CN)C2)c(F)cc2c(=O)c(C(=O)O)cn(CCc3ccccc3)c12`: the red/green cell ratio (normalised) was 1.14 (inactive). Further, the normalised cell number under setting [1] is 0.87. In addition, the normalised cell number under setting [2] turned out to be 1.

Regarding `CC1(C)C2CC(=O)[C@@]3(C)C4=CC(=O)O[C@@H](C(=O)O)[C@]4(C)CCC3[C@@]2(C)[C@@H](O)C[C@H]1O` (stereo partly specified), the red/green cell ratio (normalised) is 0.95 (inactive). For the same compound, the normalised cell number under setting [1] was determined as 1.05. Under setting [2], the normalised cell number was found to be 0.99.

As to `CCOC(=O)O[C@]1(C(=O)COC(=O)CC)CCC2C3CCC4=CC(=O)C=C[C@]4(C)C3[C@@H](O)C[C@@]21C` (stereo partly specified), the red/green cell ratio (normalised) was 0.87 (inactive). For the same compound, the normalised cell number under setting [1] turned out to be 1.29. The compound further registered a normalised cell number under setting [2] of 1.13.

On to `COC(=O)[C@@H]1OC(=O)C2OC23[C@@]1(C)CCC1[C@@]2(C)CCC(=O)C(C)(C)C2C[C@@H](OC(C)=O)[C@]13C` (stereo partly specified), for which the red/green cell ratio (normalised) is 1.04 (inactive). The compound further showed a normalised cell number under setting [1] of 1.06. For the same compound, the normalised cell number under setting [2] worked out at 1.11.

As to `OC[C@H]1O[C@H](OCCCc2ccc(O)cc2)[C@H](O)[C@@H](O)[C@@H]1O`, the red/green cell ratio (normalised) was 1.19 (inactive). This compound also displayed a normalised cell number under setting [1] of 0.9. Under setting [2], this compound displayed a normalised cell number of 1.07.

In the case of `C[C@H](O)CCc1ccc(C(=O)O)nc1`, the red/green cell ratio (normalised) was 0.97 (inactive). The normalised cell number under setting [1] turned out to be 1.16. This compound also yielded a normalised cell number under setting [2] of 1.13.

Consider `O=c1cc(-c2ccccc2)oc2cc(O[C@@H]3O[C@H](CO)[C@@H](O)[C@H](O)[C@H]3O)c(O)c(O)c12`, for which the red/green cell ratio (normalised) was 0.89 (inactive). Under setting [1], this compound showed a normalised cell number of 1.13. The normalised cell number under setting [2] stood at 1.

Turning to `CC(=O)O[C@H]1CC2CCC3C(CC[C@@]4(C)C3C[C@H]([N+]3(C)CCCCC3)[C@@H]4OC(C)=O)[C@@]2(C)C[C@@H]1N1CCCCC1` (stereo partly specified), the red/green cell ratio (normalised) is 0.86 (inactive). Moreover, the normalised cell number under setting [1] was 1.03. The compound further gave a normalised cell number under setting [2] of 0.88.

As for `NCC1O[C@@H](OC2C(N)C[C@@H](N)C(OC3OC(CO)[C@@H](O)C(N)[C@H]3O)[C@H]2O)C(O)CC1O` (stereo partly specified), the red/green cell ratio (normalised) was 1.05 (inactive). The same compound showed a normalised cell number under setting [1] of 1.04. In addition, under setting [2], the normalised cell number was determined as 1.09.

Regarding `COc1cc(C(O)CO)oc1C=O` (stereo unspecified), the red/green cell ratio (normalised) was 0.86 (inactive). The normalised cell number under setting [1] amounted to 1.08. The same compound had a normalised cell number under setting [2] of 0.93.

On to `O=C1C=CC2(Oc3cccc4cccc(c34)O2)[C@H]2[C@H]1[C@@H](O)CC[C@H]2O`, for which the red/green cell ratio (normalised) was 1.07 (inactive). Besides, the normalised cell number under setting [1] came out at 0.95. Under setting [2], this compound yielded a normalised cell number of 1.01.

Consider `COC(=O)[C@H](Cc1ccccc1)NC(=O)/C(=C1\OC(=O)C(c2ccccc2)=C1O)c1ccccc1`, for which the red/green cell ratio (normalised) was 0.97 (inactive). The normalised cell number under setting [1] came to 0.92. Under setting [2], this compound showed a normalised cell number of 0.9.

For the compound `C=CC(C)(C)c1ccc2[nH]c3c(c2c1)C[C@@H]1CC[C@@]2(O)C4=CC(=O)[C@@H]5O[C@@]4(CC[C@]2(C)[C@@]31C)OC5(C)C`, the red/green cell ratio (normalised) is 1.04 (inactive). The compound also displayed a normalised cell number under setting [1] of 0.97. The same compound showed a normalised cell number under setting [2] of 1.01.

As for `COC(=O)c1cc(OC)cc(OC(=O)c2c(O)cc3cc(C)oc(=O)c3c2O)c1O`, the red/green cell ratio (normalised) was 0.92 (inactive). Under setting [1], this compound had a normalised cell number of 0.94. Under setting [2], this compound came in with a normalised cell number of 0.86.
